Test results: paper PMC7862700, “An all-to-all approach to the identification of sequence-specific readers for epigenetic DNA modifications on cytosine”

What was measured:
Experiment in all cases: DAPPL (digital affinity profiling via proximity ligation, sequencing); 10 mM Tris-HCl pH 7.5, 50 mM NaCl, 1 mM DTT, 4% glycerol, room temperature, 30 min; GST-TFs on glutathione beads, 16-mer random dsDNA library, 0.1% formaldehyde crosslink after washing; high values mean tight binding
Conditions in all cases: protein: recombinant; tags: N-terminal GST; dsDNA, one strand shown
[1] = molecular target: T1, FLI1 (Homo sapiens, UniProt Q01543 1-452)
T1 sequence: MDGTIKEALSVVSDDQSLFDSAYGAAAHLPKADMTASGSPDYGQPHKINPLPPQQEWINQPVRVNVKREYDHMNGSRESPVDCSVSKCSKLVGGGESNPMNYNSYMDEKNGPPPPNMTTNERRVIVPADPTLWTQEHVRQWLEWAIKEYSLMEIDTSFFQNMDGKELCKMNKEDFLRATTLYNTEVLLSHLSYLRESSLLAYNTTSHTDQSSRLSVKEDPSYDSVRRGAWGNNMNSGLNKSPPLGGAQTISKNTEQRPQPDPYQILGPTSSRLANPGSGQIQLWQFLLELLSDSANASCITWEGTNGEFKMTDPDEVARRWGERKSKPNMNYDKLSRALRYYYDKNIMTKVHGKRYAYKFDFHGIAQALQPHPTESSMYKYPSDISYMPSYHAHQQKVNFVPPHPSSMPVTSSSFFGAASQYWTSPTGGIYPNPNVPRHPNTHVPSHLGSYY
In short: (§1)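 Beads coated with glutathione captured GST-fused human transcription factors that had been expressed in yeast, and the factors were then given DNA barcodes and pooled with a tag-only sample. The pools were incubated with 200 nmole of a random double-stranded 16-mer DNA library in Tris/NaCl/DTT/glycerol buffer for 30 min at room temperature, washed, crosslinked with 0.1% formaldehyde and proximity-ligated with BsaI/T4 ligase at 37 °C for 1 h. PCR amplification and Illumina NextSeq500 sequencing came last. Binding signal is each hexamer's read frequency for a factor divided by its frequency for the tag-only sample.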

[2] = molecular target: T2, ELK1 (Homo sapiens, UniProt P19419 1-428)
T2 sequence: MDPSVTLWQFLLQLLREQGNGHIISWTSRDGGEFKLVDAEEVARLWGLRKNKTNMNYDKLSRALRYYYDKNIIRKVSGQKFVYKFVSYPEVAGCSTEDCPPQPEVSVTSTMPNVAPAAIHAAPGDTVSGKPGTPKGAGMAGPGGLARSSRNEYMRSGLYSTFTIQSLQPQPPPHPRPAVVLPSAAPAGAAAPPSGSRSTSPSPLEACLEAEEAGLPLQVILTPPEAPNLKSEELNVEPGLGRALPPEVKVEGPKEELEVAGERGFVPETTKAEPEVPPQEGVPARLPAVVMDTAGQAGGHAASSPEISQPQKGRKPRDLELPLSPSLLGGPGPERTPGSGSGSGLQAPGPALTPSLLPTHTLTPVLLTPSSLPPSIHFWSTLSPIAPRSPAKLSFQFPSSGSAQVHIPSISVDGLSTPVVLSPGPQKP
In short: as §1

[3] = molecular target: T3, GABPA (Homo sapiens, UniProt Q06546 1-454)
T3 sequence: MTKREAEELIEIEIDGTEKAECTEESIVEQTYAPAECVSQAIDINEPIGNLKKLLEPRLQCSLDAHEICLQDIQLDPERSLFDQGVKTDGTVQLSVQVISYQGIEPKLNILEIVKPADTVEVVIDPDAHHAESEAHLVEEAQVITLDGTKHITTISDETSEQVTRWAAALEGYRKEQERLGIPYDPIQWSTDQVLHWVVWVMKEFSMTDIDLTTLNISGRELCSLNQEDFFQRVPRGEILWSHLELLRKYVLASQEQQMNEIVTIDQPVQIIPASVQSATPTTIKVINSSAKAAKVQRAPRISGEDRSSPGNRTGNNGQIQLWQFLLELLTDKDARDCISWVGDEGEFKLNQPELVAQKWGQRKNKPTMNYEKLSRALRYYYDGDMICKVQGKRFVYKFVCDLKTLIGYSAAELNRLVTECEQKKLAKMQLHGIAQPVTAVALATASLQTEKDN
In short: as §1

[4] = molecular target: T4, ERG (Homo sapiens, UniProt P11308 1-479)
T4 sequence: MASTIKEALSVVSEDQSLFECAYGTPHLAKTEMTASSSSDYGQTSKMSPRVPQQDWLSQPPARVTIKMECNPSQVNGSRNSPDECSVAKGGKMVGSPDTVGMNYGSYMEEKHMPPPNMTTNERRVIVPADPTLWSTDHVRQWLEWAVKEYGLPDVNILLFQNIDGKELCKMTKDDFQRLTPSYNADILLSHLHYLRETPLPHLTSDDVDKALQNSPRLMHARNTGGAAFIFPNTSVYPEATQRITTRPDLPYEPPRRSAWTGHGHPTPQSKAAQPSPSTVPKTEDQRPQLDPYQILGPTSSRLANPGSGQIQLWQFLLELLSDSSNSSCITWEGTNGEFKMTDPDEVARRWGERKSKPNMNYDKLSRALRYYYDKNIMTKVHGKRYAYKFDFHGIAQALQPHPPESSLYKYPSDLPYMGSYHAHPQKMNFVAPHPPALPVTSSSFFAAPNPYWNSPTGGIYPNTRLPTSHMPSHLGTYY
In short: as §1

[5] = molecular target: ELF1 (Homo sapiens, UniProt P32519 1-619)
ELF1, sequence (P32519 whole entry): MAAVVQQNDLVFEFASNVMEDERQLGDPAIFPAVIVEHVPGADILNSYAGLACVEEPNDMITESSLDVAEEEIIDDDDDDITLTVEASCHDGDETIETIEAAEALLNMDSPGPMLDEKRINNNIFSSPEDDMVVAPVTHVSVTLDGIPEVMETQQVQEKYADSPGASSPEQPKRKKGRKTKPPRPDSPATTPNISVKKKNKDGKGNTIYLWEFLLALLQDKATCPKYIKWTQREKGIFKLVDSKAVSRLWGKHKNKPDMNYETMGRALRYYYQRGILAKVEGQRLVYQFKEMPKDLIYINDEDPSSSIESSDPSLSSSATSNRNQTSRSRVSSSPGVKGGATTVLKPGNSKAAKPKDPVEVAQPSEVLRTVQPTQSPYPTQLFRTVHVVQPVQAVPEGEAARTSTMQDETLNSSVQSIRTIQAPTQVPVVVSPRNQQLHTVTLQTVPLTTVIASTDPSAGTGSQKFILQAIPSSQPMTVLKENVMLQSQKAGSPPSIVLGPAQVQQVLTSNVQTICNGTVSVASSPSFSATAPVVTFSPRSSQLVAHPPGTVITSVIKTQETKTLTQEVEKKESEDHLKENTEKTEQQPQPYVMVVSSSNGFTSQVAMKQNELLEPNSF
In short: as §1

[6] = molecular target: T5, EHF (Homo sapiens, UniProt Q9NZC4 1-300)
T5 sequence: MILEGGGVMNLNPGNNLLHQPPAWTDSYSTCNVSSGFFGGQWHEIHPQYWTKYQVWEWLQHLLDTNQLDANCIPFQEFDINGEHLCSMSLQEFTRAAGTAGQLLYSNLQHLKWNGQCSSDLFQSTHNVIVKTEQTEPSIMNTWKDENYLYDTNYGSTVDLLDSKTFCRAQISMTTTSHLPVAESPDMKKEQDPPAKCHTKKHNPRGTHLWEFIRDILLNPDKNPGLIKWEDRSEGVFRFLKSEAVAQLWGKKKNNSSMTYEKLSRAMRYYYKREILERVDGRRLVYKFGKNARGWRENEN
In short: as §1

[7] = molecular target: SPI1 (Homo sapiens, UniProt P17947 1-270)
In short: as §1

[8] = molecular target: SPIB (Homo sapiens, UniProt Q01892 1-262)
SPIB, sequence (Q01892 whole entry): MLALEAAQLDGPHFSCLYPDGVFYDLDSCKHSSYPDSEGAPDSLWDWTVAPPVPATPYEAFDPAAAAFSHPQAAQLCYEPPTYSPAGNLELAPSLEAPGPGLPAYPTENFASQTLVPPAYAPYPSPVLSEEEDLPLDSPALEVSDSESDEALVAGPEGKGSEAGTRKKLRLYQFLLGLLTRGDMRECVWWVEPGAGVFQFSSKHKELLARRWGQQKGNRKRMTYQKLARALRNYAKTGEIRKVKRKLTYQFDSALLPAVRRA
In short: as §1

[9] = molecular target: T6, ELK3 (Homo sapiens, UniProt P41970 1-407)
T6 sequence: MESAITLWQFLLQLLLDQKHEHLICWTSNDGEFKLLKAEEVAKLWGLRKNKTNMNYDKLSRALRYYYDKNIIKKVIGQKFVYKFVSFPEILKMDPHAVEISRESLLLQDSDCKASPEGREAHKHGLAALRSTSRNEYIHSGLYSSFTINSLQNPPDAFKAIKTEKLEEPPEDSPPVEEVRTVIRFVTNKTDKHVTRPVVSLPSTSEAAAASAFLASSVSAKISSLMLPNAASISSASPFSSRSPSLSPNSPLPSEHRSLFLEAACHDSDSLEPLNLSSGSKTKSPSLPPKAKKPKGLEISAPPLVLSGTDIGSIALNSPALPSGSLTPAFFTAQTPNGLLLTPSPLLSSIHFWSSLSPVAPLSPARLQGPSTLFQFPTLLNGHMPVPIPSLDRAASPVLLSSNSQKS
In short: as §1

**Q.** Which binding signal [1] does the source give for TTACAA here?
**A.** The binding signal was 1.15 fold enrichment (6-mer frequency, TF over GST control).

**Q.** What about the binding signal [2] of the same sequence?
**A.** The binding signal was 1.17 fold enrichment (6-mer frequency, TF over GST control).

**Q.** And the binding signal [3]?
**A.** The binding signal was 1.16 fold enrichment (6-mer frequency, TF over GST control).

**Q.** What about the binding signal [4] of the same sequence?
**A.** The binding signal was 1.16 fold enrichment (6-mer frequency, TF over GST control).

**Q.** And the binding signal [5]?
**A.** Its binding signal is 1.15 fold enrichment (6-mer frequency, TF over GST control).

**Q.** And the binding signal [6]?
**A.** Its binding signal is 1.17 fold enrichment (6-mer frequency, TF over GST control).

**Q.** What about the binding signal [7] of the same sequence?
**A.** Its binding signal is 1.15 fold enrichment (6-mer frequency, TF over GST control).

**Q.** And the binding signal [8]?
**A.** Its binding signal is 1.07 fold enrichment (6-mer frequency, TF over GST control).

**Q.** And the binding signal [9]?
**A.** The binding signal was 1.13 fold enrichment (6-mer frequency, TF over GST control).
